Sampled rows, rich in hits. Any-hit rate of the full collection: about 3.4%.
SMARCA2 activ – activators of SMARCA2 function. activation, % at 9.1 µM. MG213 cells, MMTV-luciferase reporter, dexamethasone, overnight. AID 652017. hit rate 1% among 370,000; in the data active means activation above about 7.8%;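 further: 0% = vehicle wells and 100% = reference activator wells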
HSP90 refold inh – inhibitors of HSP90 luciferase refolding in rabbit reticulocyte lysate; luciferase refolding luminescence, 3 h; inhibition, % at 5.6 µM; hit rate 0.91% among 290,000;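 active means inhibition above the screen-wide mean plus 3 SD, computed separately per campaign, cut at about 16% in these data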;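 further: 0% = DMSO wells and 100% = 60 µM geldanamycin wells; inhibitors lower the luminescence because luciferase stays unfolded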
HSF1 inhib – HSF1 inhibition; AID 2098; hit rate 0.77% among 300,000; activity change, negative = inhibition, % at 7.5 µM (by protocol); NIH3T3-HGL HSE-luciferase, MG132-induced, luminescence 8 h; stronger effect = lower value;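 active means more than half of replicate wells show activity change below -50%, luminescence cut by over half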;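 further: luciferase reports HSF-1 transcriptional activity via heat shock element; 0% = median of DMSO wells and -100% = zero luminescence signal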
AI-2 QS modul – modulators of Vibrio harveyi AI-2 quorum sensing system. AID 2094. hit rate 0.4% among 300,000. activity change, % at 7.5 µM. Vibrio harveyi JMH597 AI-2 luminescence/OD600 ratio, 9 h; stronger effect = lower value; strain lacks LuxN and CqsS sensors; 0 = neutral-control median; in the data active means activity change below about -75%, passing the limit was not always enough;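 further: luminescence divided by OD600 gain over 9 h not by final OD600 alone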
FXN GAA850 act – activators of GAA850 frataxin (FXN) promoter; AID 540364; hit rate 0.56% among 360,000; activation, % at 6 µM; HEK293 lucGAA850 FXN promoter luciferase reporter, 24 h; percent of 10 µM SAHA response;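 active means activation above the average of all compounds screened plus 3 SD, cutoff fixed separately per campaign, cut at about 7.5% in these data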;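 further: 0% = DMSO wells and 100% = 10 µM SAHA wells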
PG9 Ab binder – binds the HIV-1 gp120 antibody PG9 | TR-FRET gp120-PG9 antibody binding | inhibition, % at 6.7 µM | hit rate 0.43% among 360,000 | AID 624416; in the data active means inhibition above about 8.5%
* = called active by the depositor; nt = not tested or not shown.

SMILES | SMARCA2 activ | HSP90 refold inh | HSF1 inhib | AI-2 QS modul | FXN GAA850 act | PG9 Ab binder
O=C(N/N=C/c1ccsc1)c1cc(-c2ccncc2)nc2ccccc12 | -3 | -2 | -2 | 10 | 1 | -1
O=C(NCc1ccccc1)[C@@H]1CCCN1C(=O)[C@H]1CCCN1C(=O)C1CCCCC1 | 0 | nt | nt | nt | nt | -2
CCN(CC)c1ccc(C(=C2C=CC(=[N+](CC)CC)C=C2)c2ccc(S(=O)(=O)O)cc2S(=O)(=O)[O-])cc1 | -4 | nt | nt | nt | -1 | -75
CCOc1cc(C(c2c(C)[nH][nH]c2=O)c2c(C)[nH][nH]c2=O)cc(Br)c1OC | -3 | -2 | -69* | 1 | 3 | 0
O=S(=O)(N1CCCCC1)n1nnc2ccccc21 | -1 | -1 | -53* | 23 | 1 | -1
O=C1c2[nH]nc(-c3ccccc3)c2C(c2cccc(C(F)(F)F)c2)N1c1ccccc1 (stereo unspecified) | -7 | nt | nt | nt | nt | 0
CN(C)CCCN1c2ccccc2CCc2ccccc21 | -3 | 0 | -1 | 20 | -1 | 0
CN(Cc1cccnc1)C(=O)c1cc(COc2ccc3c(c2)CCCC3)on1 | -1 | -2 | 38 | -80* | 3 | 0
CN(C)S(=O)(=O)c1ccc(C(=O)OCC2CCCO2)cc1 (stereo unspecified) | 1 | -1 | 2 | -77* | 0 | -2
Cn1c(=O)[nH]c(=O)c2c1nc(SCCN1CCOCC1)n2CCCc1ccccc1 | -1 | -1 | -3 | 3 | 1 | 19*
C=CCN1C(=O)[C@@H](CC(=O)NCc2ccc(C)o2)[C@]2(C(=O)OC)CCCCC=C12 | 2 | nt | nt | nt | nt | nt
COc1ccc(COC(=O)Nc2cc3c(C(F)(F)F)nn(C)c3s2)cc1 | -2 | -1 | 5 | -77* | 0 | -3
CCN(CC)CCC=C(c1cccs1)c1cccs1 | 7.9* | nt | nt | nt | -2 | 0
COC(=O)c1sccc1N/N=C/c1cccc(Oc2ccccc2)c1 | 3 | 17* | -39 | 11 | 0 | 0
CCCNC(=O)N1CC[C@H]2[C@@H]1c1cc(-c3ccc(F)cc3)ccc1N(C)[C@H]2CO | -6 | nt | nt | nt | nt | nt
COc1cc(CCC(=O)OCn2nnc3ccccc3c2=O)cc(OC)c1OC | 4 | 3 | -81* | 10 | 3 | -1
COC(=O)C1=CN(c2ccc3c(c2)OCO3)C(N)=C(C#N)C1c1ccc(-c2ccccc2)cc1 (stereo unspecified) | -4 | nt | nt | nt | nt | 0
CC(C)C[C@H]1CN([C@@H](Cc2ccccc2)CN2CCC[C@H]2CN2C(=O)C(=O)NC[C@@H]2Cc2ccc(O)cc2)C(=O)C(=O)N1CC1CCCCC1 | -2 | nt | nt | nt | nt | 1
O=c1cc(-c2ccc(Br)cc2)[nH][nH]1 | -1 | 12 | 5 | 22 | 1 | -2
COc1cc2c(cc1NC(=O)C(C)Sc1ccc(NC(C)=O)cc1)oc1ccccc12 (stereo unspecified) | -4 | 2 | -60* | 11 | -2 | -5
COC(=O)Cc1[nH]n(-c2nc3ccccc3s2)c(=O)c1C(C)=Nc1ccc(Cl)cc1 | -6 | 8 | -68* | 30 | -2 | 0
COC(=O)c1cc2c(c3c4cc(OC)ccc4n(S(=O)(=O)c4cccc(C)c4)c13)C(=O)N(Cc1ccc(C(F)(F)F)cc1)C2 | -3 | nt | nt | nt | nt | 1
CC(CC(=O)Nc1ccc2c(c1)c(=O)n(C)n2-c1cccs1)c1ccccc1 (stereo unspecified) | -2 | nt | nt | nt | -4 | -1
COCCn1c(C)cc(C(=O)COC(=O)c2ccc(Cl)c(S(N)(=O)=O)c2)c1C | -1 | nt | -61* | 27 | -6 | 1
COCCN(CC(=O)NC1CCCCC1)C(=O)/C=C/C(=O)c1ccc(OC)cc1O | 1 | -2 | -83* | 29 | -3 | 2
SMILES | SMARCA2 activ | HSP90 refold inh | HSF1 inhib | AI-2 QS modul | FXN GAA850 act | PG9 Ab binder
Cn1c(=O)[nH]c(=O)c2c1nc(Br)n2CC(O)COc1ccccc1 (stereo unspecified) | 7.9* | 1 | -6 | 10 | -1 | -2
O=C(Cc1ccccc1)NNC(=S)NC(=O)c1cccs1 | -1 | 0 | 3 | -83* | 0 | -2
COc1ccccc1N1CCN(C(=O)C2CC2)CC1 | 1 | nt | 12 | 27 | 3 | -2
CC1CCN(C(=O)c2cc3ccccc3c(=O)o2)CC1 | -1 | -2 | -2 | 10 | -1 | -1
Cc1nc2scc(C)n2c(=O)c1S(=O)(=O)N1CCN(c2cccc(C(F)(F)F)c2)CC1 | -3 | -1 | -65* | 14 | 0 | -1
COC(=O)C1=C(C)N(Cc2ccco2)C(=O)C1 | 0 | 3 | -60* | 14 | 0 | 2

Compound activity (PubChem BioAssay)
